Test results: PubChem BioAssay (NCI)
About 83,000 compounds went through this panel and 20% of them were active in at least one assay; those are over-represented in the sample as a whole.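 A percent growth of 40 corresponds to 60% growth inhibition; 0 means no net growth; -100 means all cells died. Active threshold: below 10.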 A number with no mark means an inactive call. Activity calls are given as the source filed them.

Legend:
Test in all cases: NCI-60 one-dose screen, 48 h (100 = growth as untreated, 0 = no growth, -100 = all killed)
Settings in all cases: 10 µM
[1] = tested on: HCT-15 colon
[2] = tested on: HT29 colon
[3] = tested on: SNB-75 CNS
[4] = tested on: SNB-19 CNS
[5] = tested on: U251 CNS
[6] = tested on: PC-3 prostate
[7] = tested on: SK-MEL-5 melanoma
[8] = tested on: UACC-62 melanoma
[9] = tested on: LOX IMVI melanoma
[10] = tested on: SK-MEL-28 melanoma
[11] = tested on: SK-MEL-2 melanoma
[12] = tested on: EKVX NSCLC
[13] = tested on: SN12C renal
[14] = tested on: UO-31 renal
[15] = tested on: TK-10 renal
[16] = tested on: ACHN renal
[17] = tested on: CAKI-1 renal
[18] = tested on: A498 renal
[19] = tested on: CCRF-CEM leukemia
[20] = tested on: MOLT-4 leukemia

Row | SMILES | growth [1] | growth [2] | growth [3] | growth [4] | growth [5] | growth [6] | growth [7] | growth [8] | growth [9] | growth [10] | growth [11] | growth [12] | growth [13] | growth [14] | growth [15] | growth [16] | growth [17] | growth [18] | growth [19] | growth [20]
1 | CCOc1nc(-c2ccccc2)cc2c(O)c(C(=O)N/N=C/c3ccc(OC)cc3)[nH]c(=O)c12 | 110% | 108% | 91.7% | 96.9% | 100% | 88% | 53.5% | 104% | 114% | 114% | 98.5% | 99.7% | 114% | 66.8% | 120% | 100% | 92.5% | 132% | 91.8% | 63%
2 | Nc1cc2c(cc1Cl)-c1ccc(Cl)cc1C2=O | 99.7% | 97.5% | 89.7% | 98.7% | 91.1% | 94.2% | 108% | 95.7% | 95.1% | 109% | 95.7% | 67.7% | 93.1% | 61.6% | 117% | 98.4% | 96.4% | 95.7% | 86.1% | 81.4%
3 | Nc1c(C(=O)Nc2ccccc2F)sc2nc3c(cc12)C(=O)CCC3 | 40.2% | 12.2% | 13.7% | 41.1% | 31.6% | 23.4% | 17.9% | 23.7% | 54.2% | 64.1% | 42.6% | 56.3% | 49.8% | 76% | 59.7% | 65.4% | 4.36% (active) | -1.01% (active) | 26.8% | 73.6%
4 | O=C(N/N=C/c1ccccc1O)c1ccccc1 | 23.9% | 45.5% | 56.6% | 56% | 27.6% | 37.8% | 13.3% | 13.8% | 5.3% (active) | 73.5% | -3.08% (active) | 21.7% | 47.2% | 12.2% | 46% | 13% | 7.12% (active) | 71.4% | -28.1% (active) | 14.7%
5 | COc1ccccc1Cn1cc2c(c1-c1ccccc1)CCc1cnoc1-2 | 36% | 12.4% | 15.6% | 53.5% | 39.7% | 29.9% | 18.1% | 50.1% | 38.1% | 58.3% | 49.2% | 46.3% | 50.2% | 34.1% | 81.4% | 49.3% | 4.31% (active) | 43.2% | 30.5% | 38.8%
6 | CCOC(=O)C(CCC1=NC(C)(C)CC(C)O1)C(=O)OCC (stereo not given) | 46% | 32% | 104% | 106% | 82.3% | 76.3% | 108% | 93.3% | 90.1% | 107% | 34.1% | 107% | 95.7% | 77.5% | 101% | 6.26% (active) | 45.7% | 106% | 111% | 68.8%
7 | O=C(NNC(=O)c1ccncc1)Nc1ccc([N+](=O)[O-])cc1 | 101% | 99.5% | 111% | 107% | 113% | 103% | 112% | 113% | 101% | 127% | 95.8% | 91.6% | 114% | 89.6% | 106% | 101% | 96.5% | 115% | 107% | 81.2%
8 | CCOC(=O)c1c(Cl)c2c(n1Cc1cccc(OC)c1)-c1oncc1CC2 | 30.8% | 7.37% (active) | -11.7% (active) | 34% | 26% | 31.7% | 20.9% | 33.6% | 38.3% | 34% | 27.8% | 56.4% | 42.7% | -1.88% (active) | 54.7% | 44.8% | 7.94% (active) | 1.89% (active) | 15.8% | 25.9%
9 | O=C(O)c1ccccc1C(=O)c1cccc2c(F)cccc12 | 104% | 115% | 86.2% | 98.3% | 98.7% | 92.5% | 108% | 97.7% | 92.8% | 111% | 103% | 108% | 100% | 87.1% | 110% | 98.2% | 104% | 130% | 92.3% | 93.1%
10 | COC(=O)CCCCCCCCC(C)c1ccc(C(C)=O)cc1 (stereo not given) | 103% | 101% | 122% | 110% | 107% | 106% | 111% | 116% | 98.2% | 130% | 96% | 95.3% | 110% | 96.9% | 98.3% | 99.3% | 97.6% | 112% | 111% | 89.8%
11 | COc1cc(Cn2c(-c3ccccc3)cc3c2-c2oncc2CC3)cc(OC)c1 | 15.3% | -8.38% (active) | 19.5% | 34.8% | 18% | 19.2% | 5.07% (active) | 31.6% | 27.3% | 50.1% | 22.3% | 43.7% | 24.3% | 9.92% (active) | 57.4% | 34.7% | 18% | -14.7% (active) | 11.3% | 12.2%
12 | O=[N+]([O-])c1ccc2c(c1)Cc1cc(I)ccc1-2 | 108% | 91.6% | 106% | 109% | 96% | 101% | 97.1% | 108% | 116% | 111% | 109% | 84.6% | 107% | 91.9% | 118% | 110% | 102% | 102% | 96.8% | 91.8%
13 | Cc1ccc(S(=O)(=O)Oc2ccccc2-c2ccccc2)cc1 | 23.2% | 5.05% (active) | -12.1% (active) | 42.8% | 24.8% | 42.4% | 5.97% (active) | 37.1% | 36% | 30.8% | 28.8% | 46% | 39.2% | 22.5% | 45.5% | 44.2% | 14% | 6.79% (active) | 18% | 20.7%
14 | C=CCNCCCN1C(=O)c2ccc3c4c(ccc(c24)C1=O)C(=O)N(CCCNCC=C)C3=O | -72.4% (active) | -17.1% (active) | -98.2% (active) | -91.2% (active) | -73.9% (active) | -15.5% (active) | -99.3% (active) | -80.4% (active) | -77.5% (active) | -76.3% (active) | -35.6% (active) | -78.7% (active) | -77.7% (active) | -44.3% (active) | -3.01% (active) | -9.77% (active) | -42.8% (active) | -71% (active) | 4.96% (active) | -3.33% (active)
15 | COc1cc(/C=C/C(=O)c2cc(-c3ccccc3)ccc2O)cc(OC)c1OC | 70% | 82.4% | 93.1% | 93.3% | 75.7% | 49.4% | 51.8% | 58.8% | 52.6% | 98.1% | 77.2% | 54% | 76.2% | 53.4% | 105% | 77.3% | 61.6% | 74.3% | 8.52% (active) | 28%
16 | COc1ccc(NC(=O)CCn2cnc3c(cc(-c4ccccc4)n3-c3ccccc3)c2=O)cc1 | 98.6% | 102% | -10.5% (active) | 57.2% | 77.4% | 86.6% | 91% | 92.4% | 66.4% | 101% | 104% | 85.8% | 85.1% | 88.8% | 105% | 82% | 78.3% | 108% | 93.3% | 104%
